# Laboratory results taken from PubChem BioAssay (EPA / NIEHS).
# Records with an inconclusive call do not appear. Activity calls are given as the source filed them. How the source made its calls: active means hit-call score of the fitted dose curve at least 0.9, where 1 is the maximum; inconclusive means response in the unintended direction; inactive means score below 0.9.
# Legend:
# [1] = ATG_XTT_Cytotoxicity: Cytotoxicity Assessment in the Attagene TRANS-FACTORIAL HepG2 Assay (AID 2283584);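 on AC50: cells exposed to compound for 24 h before reading; active means loss of viability signal versus DMSO baseline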
# Summary of the method: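 HepG2 human liver cells, transiently transfected with multiple GAL4-UAS reporter units, were dosed and read at 24 h by XTT as cell number. Loss of signal was fitted relative to DMSO negative control baseline.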
# [2] = TOX21_p53_BLA_p2_viability: Viability Assessment in the Tox21 HCT-116 p53 Agonism Beta-lactamase Assay, Phase 2 (AID 2283591);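 further: compound exposure lasted 16 h at 37 °C; actives lower the ATP signal meaning cytotoxicity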
# Summary of the method: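 Cytotoxicity readout: CellTiter-Glo ATP luminescence, 30 min at room temperature, after the beta-lactamase read. Cells were HCT116 exposed 16 h at 37C to compounds pin-transferred at 217-fold dilution from DMSO stocks.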
smiles,measurement,setting,value
CCCCCCc1ccc(N)cc1,outcome,[1],inactive
same,outcome,[2],inactive
c1ccc(CNc2ncnc3c2ncn3C2CCCCO2)cc1 (stereo not given),outcome,[1],inactive
same,outcome,[2],inactive
COc1ccccc1NC(=O)c1cc2ccccc2cc1O,outcome,[1],inactive
same,outcome,[2],inactive
O=C(Nc1ccc(Cl)c(Cl)c1)c1cc(Cl)cc(Cl)c1O,AC50,[1],43.1 µM (active)
same,AC50,[2],0.558 µM (active)
OCC1CCC(CO)CC1 (stereo not given),outcome,[1],inactive
same,outcome,[2],inactive
CC(=O)CC(C)C,outcome,[1],inactive
same,outcome,[2],inactive
Cc1ccccc1C(OCCN(C)C)c1ccccc1 (stereo not given),outcome,[1],inactive
same,outcome,[2],inactive
COCN(COC)c1nc(N(COC)COC)nc(N(COC)COC)n1,outcome,[2],inactive
